# In the supplement of paper PMC6555819:
# What was measured:
# Assay in all cases: PBM binding z-score (relative to random genomic background probes); higher = stronger binding; sequences stand for … in GC…GCGATTGACAGCGTAGAATGAAGG
# [1] = tested on: FXR:RXRa (NR concentration 270 nM, RXRa partner concentration 90 nM)
# Method in brief: (§1)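 Each nuclear receptor dimer, without ligand, was incubated for 1 h on custom Agilent 4×180K protein-binding microarrays. Binding was detected with antibodies against each partner (one per run), and scanned fluorescence was regression-normalized. The binding z-scores are referenced to random human genomic background probes.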
# [2] = tested on: LXRa:RXRa (NR concentration 270 nM, RXRa partner concentration 90 nM)
# Method in brief: as §1
# [3] = tested on: LXRa homodimer (NR concentration 270 nM)
# Method in brief: as §1
# [4] = tested on: LXRb:RXRa (NR concentration 270 nM, RXRa partner concentration 90 nM)
# Method in brief: as §1
# [5] = tested on: LXRb homodimer (NR concentration 270 nM)
# Method in brief: as §1
# [6] = tested on: PPARa:RXRa (NR concentration 270 nM, RXRa partner concentration 90 nM)
# Method in brief: as §1
# [7] = tested on: PPARg:RXRa (NR concentration 180 nM, RXRa partner concentration 90 nM)
# Method in brief: as §1
# [8] = tested on: PPARg:RXRa 270nM:90nM, anti-RXR (NR concentration 270 nM, RXRa partner concentration 90 nM)
# Method in brief: as §1
# [9] = tested on: PPARg:RXRa 30nM:10nM, anti-RXR (NR concentration 30 nM, RXRa partner concentration 10 nM)
# Method in brief: as §1
# [10] = tested on: PPARg:RXRa 90nM:30nM, anti-RXR (NR concentration 90 nM, RXRa partner concentration 30 nM)
# Method in brief: as §1
# [11] = tested on: PPARg:RXRa DBDmut IVT, anti-RXR (DBD mutation: RXRa K156A/R161A, NR concentration 270 nM, RXRa partner concentration 90 nM)
# Method in brief: as §1
# [12] = tested on: PPARg:RXRa IVT, anti-PPARg (NR concentration 270 nM, RXRa partner concentration 90 nM)
# Method in brief: as §1
# [13] = tested on: PPARg DBDmut:RXRa IVT, anti-PPARg (DBD mutation: PPARg1 K132A/R137A, NR concentration 270 nM, RXRa partner concentration 90 nM)
# Method in brief: as §1
# [14] = tested on: PPARg DBDmut IVT, anti-PPARg (DBD mutation: PPARg1 K132A/R137A, NR concentration 270 nM)
# Method in brief: as §1
# [15] = tested on: PPARg homodimer (NR concentration 180 nM)
# Method in brief: as §1
# [16] = tested on: PXR:RXRa (NR concentration 270 nM, RXRa partner concentration 90 nM)
# Method in brief: as §1
# [17] = tested on: PXR homodimer (NR concentration 270 nM)
# Method in brief: as §1
# [18] = tested on: RARa:RXR (NR concentration 270 nM, RXRa partner concentration 90 nM)
# Method in brief: as §1
# [19] = tested on: RARa homodimer (NR concentration 270 nM)
# Method in brief: as §1
# [20] = tested on: RARb:RXRa (NR concentration 270 nM, RXRa partner concentration 90 nM)
# Method in brief: as §1
Sequence,PBM binding z-score [1],PBM binding z-score [2],PBM binding z-score [3],PBM binding z-score [4],PBM binding z-score [5],PBM binding z-score [6],PBM binding z-score [7],PBM binding z-score [8],PBM binding z-score [9],PBM binding z-score [10],PBM binding z-score [11],PBM binding z-score [12],PBM binding z-score [13],PBM binding z-score [14],PBM binding z-score [15],PBM binding z-score [16],PBM binding z-score [17],PBM binding z-score [18],PBM binding z-score [19],PBM binding z-score [20]
AGTCACAGTTCACTAGGTAACGTAAGATTCAGCT,0.936,1.66,0.659,1.19,0.166,2.84,2.96,3.17,1.06,2.12,2.42,3.71,1.36,0.988,1.05,1.35,0.619,1.25,0.737,2.31
TATACAGGGTCAAAGACCAGAGTACGAATGTCGA,7.01,5.81,2.11,4.83,2.31,5.9,6.65,5.94,3.43,5.01,2.05,4.19,1.75,1.67,1.9,3.65,0.419,4.04,0.668,4.25
CCTACTGGGCCAAGGTAATTGATCAGTCAAAGCA,-0.458,-0.478,-0.526,-0.461,-0.835,0.508,0.767,1.22,0.0282,0.531,4.09,3.56,-0.62,-0.619,-0.616,-0.363,-0.674,0.0953,-0.936,0.0612
CCTATTAGTTGTCCATAAGGGCAACCGAAGCTCG,0.902,0.553,0.8,0.558,1.17,0.459,0.174,0.706,-0.0798,0.365,0.332,0.804,0.706,1.02,1.69,0.563,0.996,1.1,2.11,1.44
AGAATGAGGTTACCAAAGATCAAGGAAACGCTTG,2.13,7.01,0.25,4.24,-0.325,3.7,2.89,3.09,1.08,2.26,3.78,3.43,0.922,0.563,0.97,2.06,-0.325,2.48,-0.42,2.25
GGAACGAGCGCATTCGAGTTGATAGCATGGCGAT,-1.63,-0.936,-0.9,-1.41,-1.24,-1.94,0.379,-1.09,-0.954,-1.27,-0.641,-0.81,-0.918,-0.781,-1.13,-0.904,-0.628,-1.29,-0.875,-1.26
TCTTGTAGATCAGCAGTTTAAGAAAGCTGGCCAA,0.068,-0.0226,-0.271,0.182,-0.0391,0.33,-0.762,1.27,2.68,2.09,1.44,0.0506,0.167,0.0418,-0.0273,0.249,-0.18,0.328,0.193,-0.0976
